Measurements reported in PubChem BioAssay (EPA / NIEHS).
“And” between values parts separate entries of the source, which are not always exact repeats. Equal entries are not always repeated. Results filed as inconclusive are left out. Some compounds were tested as several samples or in several runs, with calls that do not always agree. The source made the active and inactive calls. The calls were made as follows, unless noted: active = hit-call score of the fitted dose curve at least 0.9, where 1 is the maximum; inactive = score below 0.9.

How the values were obtained:
[1] = IUF_NPC2c_oligodendrocyte_migration_120hr: Leibniz Research Institute for Environmental Medicine (IUF) 120-hour Neural Progenitor Cell Migration Assay for Oligodendrocyte Migration (NPC2c) (AID 2284297);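 also: O4-positive oligodendrocyte migration distance divided by radial glia migration distance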
Summary of the method: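 Human fetal cortex-derived neural progenitor spheres (0.3 mm) were plated on poly-D-lysine/laminin in N2 differentiation medium and exposed to 7 concentrations for 120 h, with half-medium renewal at day 3. Oligodendrocyte migration distance was normalized to radial glia migration, relative to DMSO.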

[2] = IUF_NPC2a_radial_glia_migration_120hr: Leibniz Research Institute for Environmental Medicine (IUF) 120-hour Neural Progenitor Cell Migration Assay for Radial Glia Migration (NPC2a) (AID 2284298)
Summary of the method: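 Single 0.3 mm primary human fetal-cortex (GW 16-19) NPC spheres were plated on poly-D-lysine/laminin in N2 differentiation medium and exposed from day 0 for 120 h, half-medium refreshed day 3. Migration distance came from Hoechst nuclei-density imaging, relative to DMSO.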

[3] = IUF_NPC2a_radial_glia_migration_72hr: Leibniz Research Institute for Environmental Medicine (IUF) 72-hour Neural Progenitor Cell Migration Assay for Radial Glia Migration (NPC2a) (AID 2284299)
Summary of the method: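 Migration out of plated human neural progenitor spheres is scored at 72 h as the distance in um from the sphere core edge to the edge of the migration area. Values are the mean of four manual measurements per well, normalised to DMSO.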

[4] = IUF_NPC2b_neuronal_migration_120hr: Leibniz Research Institute for Environmental Medicine (IUF) 120-hour Neural Progenitor Cell Migration Assay for Neuron Migration (NPC2b) (AID 2284300)
Summary of the method: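 Primary human fetal cortex neural progenitor spheres (0.3 mm) plated on poly-D-lysine/laminin in N2 differentiation medium, exposed 120 h with half-medium refresh at day 3. TUBB3-stained neuron distance from sphere core, normalized to radial glia migration, versus DMSO.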

[5] = IUF_NPC3_neuronal_differentiation_120hr: Leibniz Research Institute for Environmental Medicine (IUF) 120-hour Neuronal Differentiation Assay (NPC3) (AID 2284301)
Summary of the method: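 Primary human fetal neural progenitor spheres (GW 16-19, 0.3 mm) plated on poly-D-lysine/laminin in N2 medium, exposed from day 0 for 120 h with half-medium refresh at day 3. TUBB3+ cells as percent of Hoechst nuclei in migration area; DMSO baseline.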

[6] = IUF_NPC4_neurite_length_120hr: Leibniz Research Institute for Environmental Medicine (IUF) 120-hour Neuronal Morphology Assay for Neurite Length (NPC4) (AID 2284302)
Summary of the method: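 Human fetal cortex (GW 16-19) neural progenitor spheres, 0.3 mm, were plated on poly-D-lysine/laminin in N2 differentiation medium and exposed from day 0 for 120 h, half-feeding at day 3. Mean TUBB3+ neurite length (µm) came from skeletonized images, relative to DMSO.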

[7] = IUF_NPC5_oligodendrocyte_differentiation_120hr: Leibniz Research Institute for Environmental Medicine (IUF) 120-hour Oligodendrocyte Differentiation Assay (NPC5) (AID 2284304; active = hit-call score of the fitted dose curve at least 0.9, where 1 is the maximum;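 also: primary human fetal neural progenitor spheres plated to migrate and differentiate; share of O4-positive cells among Hoechst nuclei found by CNN image analysis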)
Summary of the method: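 Primary human fetal (GW 16-19) neural progenitor spheres (0.3 mm) plated on poly-D-lysine/laminin in N2 differentiation medium, exposed from day 0 for 120 h with half-medium refresh at day 3; O4-positive cells as percent of Hoechst nuclei, CNN-identified, versus DMSO.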

[8] = IUF_NPC4_neurite_area_120hr: Leibniz Research Institute for Environmental Medicine (IUF) 120-hour Neuronal Morphology Assay for Neurite Area (NPC4) (AID 2284305; active = hit-call score of the fitted dose curve at least 0.9, where 1 is the maximum)
Summary of the method: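 Human fetal cortex-derived neural progenitor spheres (0.3 mm, GW 16-19) plated on poly-D-lysine/laminin in N2 differentiation medium and exposed from day 0 for 120 h across 7 concentrations plus solvent control. Neurite area is mean pixel area per TUBB3-positive neuron via skeletonization, analysed relative to DMSO.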

[9] = read-out: Thrombomodulin, THBD (gene 7056); experiment: BSK_LPS_Thrombomodulin: BioMAP Diversity Plus: LPS Assay for Thrombomodulin Biomarker Activity (AID 2284296); conditions: primary human HUVEC with PBMC
Protocol: BSK_LPS is a cell-based, multiplexed-readout assay that uses umbilical vein endothelium and peripheral blood mononuclear cells, a human vascular primary cell co-culture, with measurements taken at 24 hours after chemical dosing in a 96-well plate.BSK_LPS_Thrombomodulin is an assay component measured in the BSK_LPS assay. It measures Thrombomodulin antibody related to regulation of gene expression using ELISA technology.Data from the assay component BSK_LPS_Thrombodulin was analyzed at the endpoint, BSK_LPS_Thrombomodulin, in the positive analysis fitting direction relative to DMSO as the negative control and baseline of activity. Using a type of binding reporter, gain or loss-of-signal activity can be used to understand protein changes. To generalize the intended target to other relatable targets, this assay endpoint is annotated to the 'gpcr' intended target family, where the subfamily is 'rhodopsin-like receptor'.
The levels of cell surface (or secreted, indicated by the prefix "s") biomarker endpoints were measured by ELISA. Overt cytotoxicity to cells in confluent adherent cultures (all systems other than the BT system) was assessed by measuring total protein levels using sulforhodamine B (SRB) staining in parallel cultures at the time of biomarker measurements, indicated as SRB endpoints. For proliferation assays for adherent cell types, individual cell types are cultured at sub-confluence and relative cell numbers quantified by SRB staining at time points optimized for each system (48 h: 3C and CASM3C systems; 72 h: BT and HDF3CGF systems; 96 h: SAg system). SRB was performed by staining cells with 0.1% SRB after fixation with 10% TCA and reading wells at 560 nm.Viability and proliferation of PBMC (T cells) was quantified by Alamar Blue reduction for the SAg and BT systems. For PBMC viability (referred to as PBMC Cytotoxicity within the assay endpoint names), cells were plated (75,000/well in a 96-well plate) and then chemical samples added for 1 h before addition of activators, SEB and TSST-1 (20 ng/mL final concentration each). Cells were incubated for 90 h. Then, Alamar Blue (20 uL/well) (Invitrogen, Cat DAL1100) was added for 6 h, and the plates were read with a fluorescence microplate reader at 546/580 nm (excitation/emission). For PBMC proliferation, cells were plated and activated as above but incubated for only 16 h prior to addition of Alamar Blue. Plates were read after 6 h.

CD69, CD69 (gene 969) = experiment: BSK_LPS_CD69: BioMAP Diversity Plus: LPS Assay for CD69 Biomarker Activity (AID 2284303); conditions: primary human HUVEC with PBMC
Summary of the method: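 Human umbilical vein endothelial cells co-cultured with PBMC under LPS stimulation, chemical exposure 24 h; cell-surface CD69 measured by ELISA and fitted in the positive direction versus DMSO.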

Measured: AC50

CO/C=C(/C(=O)OC)c1ccccc1COc1cccc(C(F)(F)F)n1
inactive: [8]
active: [1] 34.6 µM | [2] 33 µM | [3] 50 µM | [4] 50 µM | [5] 22.2 µM | [6] 19.7 µM | [7] 1.51 µM

CCOP(=S)(OCC)SCSC(C)(C)C
not listed: [7] | [9] | CD69, CD69 (gene 969)
inactive: all other assays above

O=C(O)C(F)(F)C(F)(F)C(F)(F)C(F)(F)C(F)(F)C(F)(F)C(F)(F)C(F)(F)F
inactive: [9]
active: CD69, CD69 (gene 969) 41.8 µM and 30 µM

O=C(O)C(F)(F)C(F)(F)C(F)(F)C(F)(F)C(F)(F)C(F)(F)C(F)(F)C(F)(F)C(F)(F)F
active: [9] 51.4 µM and 54.9 µM | CD69, CD69 (gene 969) 49.1 µM and 45.4 µM

O=S(=O)(O)C(F)(F)C(F)(F)C(F)(F)C(F)(F)F
inactive: all assays above

O=S(=O)(O)C(F)(F)C(F)(F)C(F)(F)C(F)(F)C(F)(F)C(F)(F)F
inactive: all assays above

C=CC(N)=O
not listed: [9] | CD69, CD69 (gene 969)
inactive: all other assays above

NS(=O)(=O)C(F)(F)C(F)(F)C(F)(F)C(F)(F)C(F)(F)C(F)(F)C(F)(F)C(F)(F)F
active: [9] 14.5 µM | CD69, CD69 (gene 969) 38.4 µM and 24.5 µM
inactive: [9]

O=C(O)C(F)(F)C(F)(F)C(F)(F)C(F)(F)C(F)(F)F
inactive: [9] | CD69, CD69 (gene 969)

COc1ccc(O)c(C(C)(C)C)c1
inactive: [9] | CD69, CD69 (gene 969)
